According to PubChem BioAssay AID1220 (Sanford-Burnham Center for Chemical Genomics, 2008):
The whole screen tested about 190,000 compounds, of which about 1,300 (0.68%) were called active. The full list was thinned out, with actives kept by preference. A number with no mark means an inactive call. Rule as the data show it: active = inhibition above about 50%; inactive = the rest.

Molecular target: Mannose-6-phosphate isomerase (Homo sapiens) (UniProt P34949)
Experiment: human PMI inhibitors, high substrate, primary screen, biochemical, fluorescence intensity, high mannose 6-phosphate (AID 1220)
Conditions: recombinant PMI enzyme, coupled fluorescence intensity; at 20 µM; hits give high values

Chain of Mannose-6-phosphate isomerase (Homo sapiens) (P34949 whole entry, looked up): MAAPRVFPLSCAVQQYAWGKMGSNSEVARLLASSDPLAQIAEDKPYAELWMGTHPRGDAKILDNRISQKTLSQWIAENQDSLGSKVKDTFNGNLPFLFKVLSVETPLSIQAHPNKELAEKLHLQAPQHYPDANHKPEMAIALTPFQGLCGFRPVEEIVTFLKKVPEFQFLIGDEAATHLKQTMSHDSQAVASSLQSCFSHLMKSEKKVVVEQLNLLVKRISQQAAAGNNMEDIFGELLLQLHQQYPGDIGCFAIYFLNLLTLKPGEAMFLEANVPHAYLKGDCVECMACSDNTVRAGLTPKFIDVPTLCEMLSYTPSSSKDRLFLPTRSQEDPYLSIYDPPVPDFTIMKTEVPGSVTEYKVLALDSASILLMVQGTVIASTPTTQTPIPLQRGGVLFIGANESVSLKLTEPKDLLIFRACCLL

SMILES	inhibition
OCCN1CCN(Cc2cc(Cl)c3cccnc3c2O)CC1	48.3%
CCOc1cc(NC(=S)NCC2CCCO2)c(OCC)cc1NC(=O)c1ccccc1C (stereo not given)	5.7%
CCCCC(=O)NC(c1ccco1)c1c(O)ccc2ccccc12 (stereo not given)	30.3%
CCOC(=O)N1CCN(S(=O)(=O)c2ccc(C(=O)NNc3nc4c(C)cccc4s3)cc2)CC1	1.7%
CCc1ccc(C2=NN(S(C)(=O)=O)C(c3cccs3)C2)cc1 (stereo not given)	3.7%
COC(=O)CCCCC1SCC2NC(=O)NC21 (stereo not given)	-4.5%
Clc1ccc(-c2nnc3n2CCCCS3)cc1	-8.4%
Cc1cc(N2CCN(c3ccccc3)CC2)nc(-c2ccccc2O)n1	2.1%
CCOC(=O)N1CCC(NC(=O)C2CCCN(c3nc4ccccc4o3)C2)CC1 (stereo not given)	3.2%
COc1ccc(C2=NN(C(=O)CSc3ncccn3)C(c3cccc(OC)c3OC)C2)cc1 (stereo not given)	0.9%
CCOc1ccc(NC(=S)Nc2cc(OC)c(Cl)cc2OC)cc1	24.8%
S=C(Nc1cccc2ccccc12)NC1CCCCC1	48.3%
CCNC(=S)Nc1cc(OCC)c(NC(=O)c2ccco2)cc1OCC	52.8% (active)
CCOC(=O)C1=C(C)OC(N)=C(C#N)C1c1ccc(C)o1 (stereo not given)	-3.7%
Cc1ccc2[nH]c(=O)c(-c3nc4cc(C)ccn4c3NCc3ccco3)cc2c1	53.7% (active)
Nc1nonc1N1CCCCC1	13.1%
CCC/C=N/NC(=O)c1cc(-c2ccccc2)nc2ccccc12	-2.1%
O=C(CN(C(=O)CNS(=O)(=O)c1ccccc1)c1ccc2c(c1)OCCO2)NCc1ccco1	-2.1%
Cc1ccc(C)c(S(=O)(=O)N/N=C2/CCCc3ccccc32)c1	-29.2%
CCCc1cc(=O)oc2c(C)c3occ(C)c3cc12	2.8%
COc1ccc(NC(=O)C2CCN(C(=O)NCc3ccccc3)CC2)cc1	13%
CCCN1C(=O)C(Cc2nc3ccccc3c(=O)n2-c2ccccc2)c2ccccc21 (stereo not given)	8.6%
CCOC(=O)c1nn(-c2ccc(C)c(C)c2)c(=O)c2c(N)scc12	54.4% (active)
CCCCNC(=O)CCC(=O)Nc1ccc2nc(N3CCN(C)CC3)cc(C)c2c1	12%

SMILES	inhibition
Cc1cc(=O)n2ccsc2n1	-2.4%
CC1=C(C#N)C(=O)NC(=O)/C1=C/c1ccc(-c2ccc(S(N)(=O)=O)cc2)o1	18.1%
CC(C)c1ccc(NC(=O)COc2ccccn2)cc1	4.4%
COc1ccc(/C=N/Nc2nccnc2Cl)cc1	-6.9%
CCCn1nnc(NC(=O)c2ccc(OCC)c(Cl)c2)n1	2%
CC(C)C(=O)NC(NC(=O)C(C)C)c1ccc([N+](=O)[O-])cc1	-13.1%
COc1cc(N/C=C2\CC(=O)NC(C)=C2C#N)cc(OC)c1OC	70.9% (active)
CCN(CC)C(=O)NC1CC2CCCC(C1)N2Cc1ccccc1 (stereo not given)	-8.6%
O=C(O)c1cc2c(ccc3ccccc32)o1	9.6%
CN1C(=S)N(c2ccccc2)C(=O)/C1=C/c1ccco1	-16.2%
COc1ccc(Br)cc1CN1CCN(C(=O)c2ccc(OC)c(OC)c2)CC1	2.3%
O=C(O)c1cccc(NS(=O)(=O)c2ccc(-c3ccc(S(=O)(=O)Nc4cccc(C(=O)O)c4)cc3)cc2)c1	53.1% (active)
Cc1ccc2cc(C=O)c(N(C)C)nc2c1	8.2%
CCOc1ccc(NC(c2ccccn2)c2oc(CO)cc(=O)c2O)cc1 (stereo not given)	51.1% (active)
O=C(O)C1C2CCC(O2)C1C(=O)Nc1ccc(O)cc1 (stereo not given)	54.4% (active)
NS(=O)(=O)c1ccc(NCc2c(F)cccc2Cl)cc1	4.6%
CCOc1ccc(N2CSC3=C(C#N)C(c4ccco4)CC(=O)N3C2)cc1 (stereo not given)	-62.8%
N#Cc1cc2c(nc1SC1CC(=O)N(c3ccccc3)C1=O)CCC2 (stereo not given)	35.2%
CCOC(=O)c1c(C)[n+]([O-])c2ccc3c(non3O)c12	10.7%
C=CCOc1cccc(/C=C2\C(=O)N(Cc3ccc(C)cc3)C(C)=C2C(=O)OC)c1	10.8%
Cc1cc(N2CCN(C)CC2)nc2ccc(NC(=S)N3CCOCC3)cc12	23.9%
Fc1ccc(C2CCCCN2Cc2nc(CC3CC3)no2)cc1 (stereo not given)	1.9%
CN1C(=O)c2cccc3c(Cl)ccc(c23)C1=O	-5.2%
Cc1c(Cc2ccc3c(c2)OCO3)sc(NC(=O)c2ccccc2)c1C(N)=O	2.7%

SMILES	inhibition
Cc1cc(NC(=O)COC(=O)c2ccco2)no1	-0.8%
O=C(c1cccc(F)c1)N1CCN(c2cc(N3CCCCC3)c(F)cc2[N+](=O)[O-])CC1	15.2%
CCn1ncc([C@@H]2C[C@H]3CN(Cc4ccccc4C)C(=O)[C@]34CCCN24)c1C	25.8%
CCCCc1cc(=O)oc2cc(C)cc(O)c12	7.5%
CCN(CC)c1ccc(/C=N/N=C(N)N)c(O)c1	64% (active)
Cc1csc2cc(-c3cccc([N+](=O)[O-])c3)c(-c3cccc([N+](=O)[O-])c3)c[n+]12	4.9%
COc1ccc(N)cc1-n1c(C)ccc1C	64.2% (active)
CN(CC(=O)N1CCCc2c1c(=O)oc1ccc(O)cc21)Cc1ccccc1	3.3%
O=C(Nc1cccc2cccnc12)c1cccc2ccccc12	-6.9%
C/C(=N\Nc1ccc(F)cc1F)c1ccc(N2CCOCC2)cc1	-144%
Cc1ccc(Cl)cc1N1CCN(C(=O)CCC(=O)O)CC1	-5.1%
O=C(O)c1ccc(Cl)c(S(=O)(=O)Nc2ccccc2N2CCOCC2)c1	-3.7%
O=[N+]([O-])c1cccnc1N1CCOCC1	7.1%
CC(C)(C)/C(COc1ccccc1[N+](=O)[O-])=N/O	5.7%
Cc1ccc(C)n1-c1ccncc1	3.1%
CCN(C(=O)CSc1nnc(-c2c[nH]c3ccccc23)o1)C1CCS(=O)(=O)C1 (stereo not given)	4.2%
CCSC1=NCCN1S(=O)(=O)c1ccccc1	7.2%
Cc1ccsc1C(=O)NNC(=O)C1CC=CCC1C(=O)O (stereo not given)	-4.3%
Cc1ccc(Cl)cc1NC(=S)N(CCCN1CCOCC1)Cc1ccco1	-6.2%
Cc1ccc(-c2ccc(=O)n(CC(=O)NCCN3CCCCC3C)n2)cc1 (stereo not given)	60.7% (active)
COc1ccc(N2CCN(/C(=N\S(=O)(=O)c3ccc(C)cc3)Nc3nc(C)cc(C)n3)CC2)cc1	-1.1%
COc1ccccc1CC(=O)NCC(c1ccco1)N1CCCCC1 (stereo not given)	58.9% (active)
COc1ccc(N(CC(=O)NCc2ccccc2OC)S(=O)(=O)c2ccccc2[N+](=O)[O-])c(OC)c1	-1.5%
Cc1ccc2sc(N(CCCN(C)C)C(=O)c3ccc(Br)s3)nc2c1C	-10.3%

SMILES	inhibition
COCCn1c(C)cc(C(=O)COc2ccc(C)nc2[N+](=O)[O-])c1C	51.6% (active)
CCN(C(=O)COc1ccccc1[N+](=O)[O-])C1CCS(=O)(=O)C1 (stereo not given)	-4%
CN(Cc1ccccc1)C(=O)CC(c1ccccc1)c1cc(Cl)ccc1O (stereo not given)	4.5%
Nc1ccc2ncccc2c1N	49.6%
COc1ccc(S(=O)(=O)N2CCc3ccccc32)cc1NC(C)=O	1.8%
COc1cccc(-n2c(C)c3c(OC)cccc(=O)c3c2C)c1	61% (active)
CCC(C)(C)n1nnnc1C(c1cc2cc(C)ccc2[nH]c1=O)N1CCCc2ccccc21 (stereo not given)	21.8%
CCOC(=O)Cn1c(=O)oc2cc(S(=O)(=O)Nc3c(C)cc(C)cc3C)ccc21	5.9%
O=C(NNc1nc(-c2ccccc2)c2cc(Br)ccc2n1)c1ccc(S(=O)(=O)N2CCCCC2)cc1	-0.2%
Nc1cc(=O)[nH]c(SCC(=O)Nc2cccc(Cl)c2Cl)n1	4.4%
COc1cc(/C=N/S(=O)(=O)CCc2ccccc2)ccc1O	14.1%
Cc1ccc(N)cc1-n1c(C)ccc1C	27.5%
COc1ccc(C(=O)CCNc2ccc(C)c(Cl)c2)cc1	0.5%
COc1cc(CN2CCN(Cc3ccc(C)cc3)CC2)c([N+](=O)[O-])cc1OC	61.5% (active)
O=C(O)CCC(=O)Nc1ccc(C(=O)OCC(=O)c2ccc(Cl)cc2Cl)cc1	6.3%
COc1ccc2c(c1)CC/C2=N\OC(=O)c1cccc(C)c1	2.5%
CCOC(=O)/C(N=Nc1ccc(C(=O)O)cc1[N+](=O)[O-])=C(\C)O	-1.9%
CC(C)C(=O)N1c2ccccc2NC2=C(C(=O)CCC2)C1c1ccc(N(C)C)cc1 (stereo not given)	60.7% (active)
CCOC(=O)c1c(-c2ccncc2)csc1N	23.1%
CCCC(=O)NC(c1cccs1)c1cc([N+](=O)[O-])c2cccnc2c1O (stereo not given)	55.7% (active)
Cc1ccccc1CN(C)CC(=O)Nc1c(C)cccc1C(C)C	0.5%
COc1ccc(N=c2sc3ccccc3n2C)cc1	0.4%
CC(=O)c1c(C)[nH]c(C(=O)NCCc2ccccc2)c1C	2.6%
